In PubChem BioAssay (NCATS):
Inconclusive results are not listed. A call without a number means that no potency is given here. A number with no mark means an inactive call. The source made the active and inactive calls. The call rests on the fitted dose curve; in most records, active means well fitted inhibition curve with a large enough effect; inconclusive means small, poorly fitted or top-dose-only effect; inactive means flat fitted curve, though single readings scatter.

What was measured:
[1] = qHTS profiling for inhibitors of Plasmodium falciparum proliferation (AID 504749); on all read-outs here: nearly all actives have a fitted effect of over 60% in size; settings: P. falciparum in erythrocytes, SYBR Green DNA, 72 h; for activity, negative = inhibition: at 28.7 µM (top of the series)
Summary of the method: (§1)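 Three-day growth assay of blood-stage parasites in erythrocytes (0.3% parasitemia, 2.5% hematocrit) at 37 C, 5% CO2, quantified by SYBR Green DNA staining after overnight detergent lysis.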

[2] = tested on: 3D7; assay: as above; settings: P. falciparum in erythrocytes, SYBR Green DNA, 72 h; series mostly up to 28.7 µM
Summary of the method: as §1

[3] = tested on: AA1029; assay: as above; settings: P. falciparum in erythrocytes, SYBR Green DNA, 72 h; series mostly up to 28.7 µM
Summary of the method: as §1

[4] = tested on: AS120; assay: as above; settings: P. falciparum in erythrocytes, SYBR Green DNA, 72 h; series mostly up to 28.7 µM
Summary of the method: as §1

[5] = tested on: ATS189; assay: as above; settings: P. falciparum in erythrocytes, SYBR Green DNA, 72 h; series mostly up to 28.7 µM
Summary of the method: as §1

[6] = tested on: ATS95; assay: as above; settings: P. falciparum in erythrocytes, SYBR Green DNA, 72 h; series mostly up to 28.7 µM
Summary of the method: as §1

[7] = tested on: C2A; assay: as above; settings: P. falciparum in erythrocytes, SYBR Green DNA, 72 h; series mostly up to 28.7 µM
Summary of the method: as §1

[8] = tested on: CP185; assay: as above; settings: P. falciparum in erythrocytes, SYBR Green DNA, 72 h; series mostly up to 28.7 µM
Summary of the method: as §1

[9] = tested on: CP191; assay: as above; settings: P. falciparum in erythrocytes, SYBR Green DNA, 72 h; series mostly up to 28.7 µM
Summary of the method: as §1

[10] = tested on: CP192; assay: as above; settings: P. falciparum in erythrocytes, SYBR Green DNA, 72 h; series mostly up to 28.7 µM
Summary of the method: as §1

[11] = tested on: CP194; assay: as above; settings: P. falciparum in erythrocytes, SYBR Green DNA, 72 h; series mostly up to 28.7 µM
Summary of the method: as §1

[12] = tested on: CP201; assay: as above; settings: P. falciparum in erythrocytes, SYBR Green DNA, 72 h; series mostly up to 28.7 µM
Summary of the method: as §1

[13] = tested on: CP203; assay: as above; settings: P. falciparum in erythrocytes, SYBR Green DNA, 72 h; series mostly up to 28.7 µM
Summary of the method: as §1

[14] = tested on: CP211; assay: as above; settings: P. falciparum in erythrocytes, SYBR Green DNA, 72 h; series mostly up to 28.7 µM
Summary of the method: as §1

[15] = tested on: CP215; assay: as above; settings: P. falciparum in erythrocytes, SYBR Green DNA, 72 h; series mostly up to 28.7 µM
Summary of the method: as §1

[16] = tested on: CP217; assay: as above; settings: P. falciparum in erythrocytes, SYBR Green DNA, 72 h; series mostly up to 28.7 µM
Summary of the method: as §1

[17] = tested on: CP237; assay: as above; settings: P. falciparum in erythrocytes, SYBR Green DNA, 72 h; series mostly up to 28.7 µM
Summary of the method: as §1

[18] = tested on: CP238; assay: as above; settings: P. falciparum in erythrocytes, SYBR Green DNA, 72 h; series mostly up to 28.7 µM
Summary of the method: as §1

[19] = tested on: 7G8; assay: as above; settings: P. falciparum in erythrocytes, SYBR Green DNA, 72 h; series mostly up to 28.7 µM
Summary of the method: as §1

[20] = tested on: CP247; assay: as above; settings: P. falciparum in erythrocytes, SYBR Green DNA, 72 h; series mostly up to 28.7 µM
Summary of the method: as §1
Potency means the concentration at half of the fitted maximal effect.

## CC/C=C\C/C=C\C/C=C\C/C=C\C/C=C\CCCC(=O)O
[1]; parasite line A
  activity, negative = inhibition: -4.56%
[1]; parasite line B
  activity, negative = inhibition: -6.54%
[2]
  Potency: inactive
[3]
  Potency: inactive
[4]
  Potency: inactive
[5]
  Potency: inactive
[6]
  Potency: inactive
[7]
  Potency: inactive
[8]
  Potency: inactive
[9]
  Potency: inactive
[10]
  Potency: inactive
[11]
  Potency: inactive
[12]
  Potency: inactive
[13]
  Potency: inactive
[14]
  Potency: inactive
[15]
  Potency: inactive
[16]
  Potency: inactive
[17]
  Potency: inactive
[18]
  Potency: inactive

## CCCCCCCCCCCCCCCCCCCCCC(=O)Nc1ccn([C@@H]2O[C@H](CO)[C@@H](O)[C@@H]2O)c(=O)n1
[1]; parasite line A
  activity, negative = inhibition: 4.02%
[1]; parasite line B
  activity, negative = inhibition: 6.88%
[2]
  Potency: inactive
[19]
  Potency: inactive
[3]
  Potency: inactive
[4]
  Potency: inactive
[5]
  Potency: inactive
[6]
  Potency: inactive
[7]
  Potency: inactive
[8]
  Potency: inactive
[9]
  Potency: inactive
[10]
  Potency: inactive
[11]
  Potency: inactive
[12]
  Potency: inactive
[14]
  Potency: inactive
[15]
  Potency: inactive
[16]
  Potency: inactive
[17]
  Potency: inactive
[18]
  Potency: inactive
[20]
  Potency: inactive

## NC(=S)N=Nc1ccc(NN=C(N)N)cc1
[1]; parasite line A
  Potency: 10 µM (active)
[1]; parasite line B
  Potency: 10 µM (active)
[2]
  Potency: 12.6 µM (active)
[19]
  Potency: 10 µM (active)
[3]
  Potency: 12.6 µM (active)
[4]
  Potency: 12.6 µM (active)
[5]
  Potency: 10 µM (active)
[6]
  Potency: 10 µM (active)
[7]
  Potency: 5.62 µM (active)
[8]
  Potency: 11.2 µM (active)
[9]
  Potency: 4.47 µM (active)
[10]
  Potency: 8.49 µM (active)
[11]
  Potency: 7.57 µM (active)
[13]
  Potency: 12 µM (active)
[14]
  Potency: 7.57 µM (active)
[15]
  Potency: 7.57 µM (active)
[16]
  Potency: 12.6 µM (active)
[17]
  Potency: 10 µM (active)
[18]
  Potency: 11.2 µM (active)
[20]
  Potency: 11.2 µM (active)

## COc1cc(NCCCC(C)N)c2ncccc2c1 (configuration not stated)
[1]; parasite line A
  Potency: 2 µM (active)
[1]; parasite line B
  Potency: 0.891 µM (active)
[2]
  Potency: 2 µM (active)
[19]
  Potency: 0.224 µM (active)
[3]
  Potency: 12.6 µM (active)
[4]
  Potency: 3.16 µM (active)
[5]
  Potency: 11.2 µM (active)
[6]
  Potency: 11.2 µM (active)
[7]
  Potency: 10 µM (active)
[8]
  Potency: 11.2 µM (active)
[9]
  Potency: 5.01 µM (active)
[11]
  Potency: 7.57 µM (active)
[13]
  Potency: 7.57 µM (active)
[15]
  Potency: 8.49 µM (active)
[16]
  Potency: 11.2 µM (active)
[17]
  Potency: 7.08 µM (active)
[18]
  Potency: 11.2 µM (active)
[20]
  Potency: 4.47 µM (active)

## Cc1cccc(C)c1NC(=O)NC1=CCCN1C
[1]; parasite line A
  activity, negative = inhibition: 5.4%
[1]; parasite line B
  activity, negative = inhibition: 1.38%
[2]
  Potency: inactive
[19]
  Potency: inactive
[3]
  Potency: inactive
[5]
  Potency: inactive
[6]
  Potency: inactive
[7]
  Potency: inactive
[8]
  Potency: inactive
[9]
  Potency: inactive
[10]
  Potency: inactive
[11]
  Potency: inactive
[12]
  Potency: inactive
[13]
  Potency: inactive
[14]
  Potency: inactive
[15]
  Potency: inactive
[16]
  Potency: inactive
[17]
  Potency: inactive
[18]
  Potency: inactive
[20]
  Potency: inactive

## Oc1ccc(Cl)c2c1CCC2
[1]; parasite line A
  activity, negative = inhibition: 6.7%
[1]; parasite line B
  activity, negative = inhibition: 4.51%
[2]
  Potency: inactive
[3]
  Potency: inactive
[4]
  Potency: inactive
[5]
  Potency: inactive
[6]
  Potency: inactive
[7]
  Potency: inactive
[8]
  Potency: inactive
[9]
  Potency: inactive
[10]
  Potency: inactive
[11]
  Potency: inactive
[12]
  Potency: inactive
[13]
  Potency: inactive
[14]
  Potency: inactive
[15]
  Potency: inactive
[16]
  Potency: inactive
[17]
  Potency: inactive
[18]
  Potency: inactive
[20]
  Potency: inactive
